Records with an inconclusive call do not appear. Where a call stands in place of a potency, no number is given. A number with no mark means an inactive call. Active and inactive are the calls of the source. Unless noted, calls come from the whole dose curve; as a rule, active = well fitted curve in the direction sought with a large enough effect in the repeat runs; inconclusive = weak or mixed curves; inactive = no such curve, though single readings can be large; an effect the other way counts as inactive or inconclusive.
Experiments:
[1] = biological target: Aryl hydrocarbon receptor (Homo sapiens) (UniProt P35869); experiment: qHTS assay to identify small molecule that activate the aryl hydrocarbon receptor (AhR) signaling pathway (AID 743085);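 note: HG2L7.5c1 human HepG2 liver cells with stably integrated DRE-driven firefly reporter; series mostly up to about 70 µM; nearly all actives have a fitted effect of over 15% in size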
In short: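 AhR agonist activity is inferred from enhanced light output of a DRE-controlled firefly luciferase reporter in HepG2 cells, measured with ONE-Glo following 24 h treatment at 37C.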

[2] = qHTS assay to identify small molecule that activate the aryl hydrocarbon receptor (AhR) signaling pathway - cell viability counter screen (AID 743086);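 note: HepG2 liver cells carrying the AhR DRE luciferase reporter; series mostly up to about 70 µM; nearly all actives have a fitted effect of over 45% in size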
In short: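 Cytotoxicity counter screen: CellTiter-Fluor signal (30 min, 37 C) in 4000 HepG2 cells/well carrying the DRE-luciferase reporter, following 24 h compound exposure at 37 C.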

[3] = biological target: Peroxisome proliferator-activated receptor gamma (Homo sapiens) (UniProt P37231); experiment: qHTS assay to identify small molecule agonists of the peroxisome proliferator-activated receptor gamma (PPARg) signaling pathway (AID 743094; active = well fitted activation curve with a large enough effect in the signal ratio in the repeat runs, not every such curve was filed as active; the % refers to the signal ratio)
In short: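 Following 5 h plating at 37C, PPARg-bla HEK293H cells receive compound or DMSO for 17 h; fluorescence intensity is recorded after LiveBLAzer B/G loading for 1 h at room temperature.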

[4] = biological target: Peroxisome proliferator-activated receptor gamma (Homo sapiens) (UniProt P37231); experiment: qHTS assay to identify small molecule antagonists of the peroxisome proliferator-activated receptor gamma (PPARg) signaling pathway (AID 743191; calls by dose curve; note: series mostly up to about 63 µM; nearly all actives have a fitted effect of over 30% in size)
In short: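 Beta-lactamase reporter under UAS control in HEK293H PPARg-bla cells; compound treatment 17 h at 37C. Read-out: fluorescence intensity after 1 h room-temperature incubation with LiveBLAzer B/G FRET substrate.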

[5] = qHTS assay to identify small molecule antagonists of the peroxisome proliferator-activated receptor gamma (PPARg) signaling pathway - cell viability counter screen (AID 743194); note: nearly all actives have a fitted effect of over 55% in size
In short: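 Viability was measured as CellTiter-Glo luminescence in GeneBLAzer PPARg UAS-bla HEK293H cells. These cells had been exposed 17 h at 37 C to compounds together with rosiglitazone at 50 nM final, with the beta-lactamase readout taken in the same wells.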

[6] = qHTS assay for small molecule agonists of the antioxidant response element (ARE) signaling pathway (AID 743202; active = well fitted activation curve with a large enough effect in the signal ratio in the repeat runs, not every such curve was filed as active; the % refers to the signal ratio; note: potency is the fitted concentration of half-maximal effect)
In short: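 An ARE-responsive beta-lactamase gene stably integrated in HepG2 cells serves as reporter. After 5 h plating and 16 h compound incubation at 37 C, fluorescence of the B/G FRET substrate was measured.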

[7] = qHTS assay for small molecule agonists of the antioxidant response element (ARE) signaling pathway - cell viability counter screen (AID 743203; calls by dose curve; note: nearly all actives have a fitted effect of over 55% in size)
In short: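 Compounds in DMSO were pinned onto ARE-bla HepG2 cells plated 5 hrs earlier at 2,000 cells/well. Sixteen hours later at 37C/5% CO2, CellTiter-Glo was added and luminescence measured after 30 min at room temperature.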

[8] = qHTS assay for small molecule activators of the heat shock response signaling pathway (AID 743210; active = well fitted activation curve with a large enough effect in the signal ratio in the repeat runs, with a control signal flat, not every such curve was filed as active; the % refers to the signal ratio;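 note: HeLa cells with beta-lactamase reporter driven by heat shock elements; series mostly up to about 63 µM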)
In short: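 In HSE-bla HeLa cells, 5 h compound incubation (37 C) precedes addition of LiveBLAzer B/G substrate; after 2.5 h at room temperature, fluorescence intensity indicates reporter induction.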

[9] = qHTS assay to identify small molecule agonists of the peroxisome proliferator-activated receptor delta (PPARd) signaling pathway - cell viability counter screen (AID 743211); note: nearly all actives have a fitted effect of over 55% in size
In short: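 qHTS cell viability: PPARd-bla HEK293H; 17 h cpd, 37C; CellTiter-Glo, luminescence at 30 min RT.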

[10] = biological target: Peroxisome proliferator-activated receptor delta (Homo sapiens) (UniProt Q03181); experiment: qHTS assay to identify small molecule agonists of the peroxisome proliferator-activated receptor delta (PPARd) signaling pathway (AID 743212; calls by dose curve)
In short: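 HEK293H UAS-bla reporter cells, human PPARd system; compounds delivered in DMSO after 5 h plating, then at 37 C. Beta-lactamase FRET read, 2 h RT substrate step.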

[11] = qHTS assay to identify small molecule antagonists of the peroxisome proliferator-activated receptor delta (PPARd) signaling pathway - cell viability counter screen (AID 743213); note: nearly all actives have a fitted effect of over 50% in size
In short: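 HEK293H PPARd UAS-bla cells, 5 h pre-incubation, compound + L165041 300 nM final, 17 h 37 C; B/G FRET substrate 2 h RT; then CellTiter-Glo 30 min RT, luminescence.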

[12] = qHTS assay to identify small molecule agonists of the farnesoid-X-receptor (FXR) signaling pathway - cell viability counter screen (AID 743218); note: nearly all actives have a fitted effect of over 45% in size
In short: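 After 16 h at 37 C with test compounds, FXR-bla HEK 293T cells were given LiveBLAzer B/G substrate for 2 h at RT and then CellTiter-Glo; luminescence was taken after 30 min.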

[13] = biological target: Bile acid receptor (Homo sapiens) (UniProt Q96RI1); experiment: qHTS assay to identify small molecule agonists of the farnesoid-X-receptor (FXR) signaling pathway (AID 743220; active = well fitted activation curve with a large enough effect in the signal ratio in the repeat runs, not every such curve was filed as active; the % refers to the signal ratio)
In short: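 Beta-lactamase reporter under UAS control in GeneBLAzer FXR HEK 293T cells (5000/well) measured with LiveBLAzer FRET substrate after 2 h at room temperature. Compound exposure lasted 16 h at 37C.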

[14] = qHTS assay to identify small molecule agonists of the vitamin D receptor (VDR) signaling pathway - cell viability counter screen (AID 743224); note: series mostly up to about 63 µM; nearly all actives have a fitted effect of over 50% in size
In short: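 Here cell health was gauged by luminescent ATP detection (CellTiter-Glo, 30 min RT) in VDR-bla cells that had been incubated with test compounds for 16 h at 37C and 5% CO2.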

[15] = qHTS assay for small molecule activators of the heat shock response signaling pathway - cell viability counter screen (AID 743209); note: nearly all actives have a fitted effect of over 50% in size
In short: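 Counter screen for cytotoxicity in HeLa HSE-bla reporter cells. Treatment was 5 h at 37 C; viability was detected by luminescent ATP assay (CellTiter-Glo) in the same wells as the beta-lactamase read.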

[16] = qHTS assay to identify small molecule antagonists of the farnesoid-X-receptor (FXR) signaling pathway - cell viability counter screen (AID 743221; active = well fitted cell-killing curve with a large enough effect in the repeat runs, not every such curve was filed as active; note: nearly all actives have a fitted effect of over 50% in size)
In short: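 After a 5 h settling period, FXR-bla HEK 293T cells receive compound and chenodeoxycholic acid (50 uM final) and incubate 16 h at 37 C; CellTiter-Glo luminescence, read after 30 min at room temperature, reports cell viability.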

[17] = biological target: Peroxisome proliferator-activated receptor delta (Homo sapiens) (UniProt Q03181); experiment: qHTS assay to identify small molecule antagonists of the peroxisome proliferator-activated receptor delta (PPARd) signaling pathway (AID 743215; active = well fitted inhibition curve with a large enough effect in the signal ratio in the repeat runs, not every such curve was filed as active; the % refers to the signal ratio;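 note: cells stimulated with agonist L165041 at 300 nM final during compound exposure; series mostly up to about 62 µM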)
In short: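 With L165041 present at 300 nM final, compounds were incubated 17 h at 37 C on PPARd UAS-bla HEK293H cells. A FRET-based beta-lactamase substrate was then applied for 2 h at room temperature and fluorescence intensity recorded.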

[18] = biological target: Vitamin D3 receptor (Homo sapiens) (UniProt P11473); experiment: qHTS assay to identify small molecule agonists of the vitamin D receptor (VDR) signaling pathway (AID 743222; calls by dose curve)
In short: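 VDR-bla cells were seeded, left 4 h, treated with compounds in DMSO for 16 h, incubated 2 h at RT with B/G FRET substrate, and read for fluorescence.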

[19] = biological target: Vitamin D3 receptor (Homo sapiens) (UniProt P11473); experiment: qHTS assay to identify small molecule antagonists of the vitamin D receptor (VDR) signaling pathway (AID 743223; active = well fitted inhibition curve with a large enough effect in the signal ratio in the repeat runs, not every such curve was filed as active; the % refers to the signal ratio)
In short: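 Reporter line VDR-bla; stimulus 1alpha,25-(OH)2 vitamin D3, 3 nM final; compound co-addition, 16 h 37C/5% CO2; LiveBLAzer B/G substrate 2 h RT; fluorescence intensity.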

[20] = biological target: Bile acid receptor (Homo sapiens) (UniProt Q96RI1); experiment: qHTS assay to identify small molecule antagonists of the farnesoid-X-receptor (FXR) signaling pathway (AID 743217; active = well fitted inhibition curve with a large enough effect in the signal ratio in the repeat runs, not every such curve was filed as active; the % refers to the signal ratio)
In short: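 In this cell-based antagonist screen, inhibition of CDCA-driven (50 uM final) UAS-beta-lactamase expression in HEK 293T cells was measured by FRET fluorescence following 16 h compound exposure at 37 °C.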

Bile acid receptor (Homo sapiens), sequence (Q96RI1 whole entry, looked up): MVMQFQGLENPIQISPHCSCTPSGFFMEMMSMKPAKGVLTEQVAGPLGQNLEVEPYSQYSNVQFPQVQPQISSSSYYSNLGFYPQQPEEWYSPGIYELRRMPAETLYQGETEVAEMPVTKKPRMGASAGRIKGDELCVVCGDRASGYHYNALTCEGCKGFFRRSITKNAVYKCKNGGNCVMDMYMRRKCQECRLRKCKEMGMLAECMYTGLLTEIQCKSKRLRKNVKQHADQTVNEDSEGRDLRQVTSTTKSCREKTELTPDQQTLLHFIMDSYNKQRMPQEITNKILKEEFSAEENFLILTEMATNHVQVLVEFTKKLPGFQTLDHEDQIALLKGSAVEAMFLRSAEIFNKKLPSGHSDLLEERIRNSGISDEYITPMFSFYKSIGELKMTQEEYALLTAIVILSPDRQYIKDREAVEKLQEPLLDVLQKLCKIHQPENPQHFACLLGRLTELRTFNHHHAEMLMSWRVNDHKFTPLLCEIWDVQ
Peroxisome proliferator-activated receptor gamma (Homo sapiens), sequence (P37231 whole entry, looked up): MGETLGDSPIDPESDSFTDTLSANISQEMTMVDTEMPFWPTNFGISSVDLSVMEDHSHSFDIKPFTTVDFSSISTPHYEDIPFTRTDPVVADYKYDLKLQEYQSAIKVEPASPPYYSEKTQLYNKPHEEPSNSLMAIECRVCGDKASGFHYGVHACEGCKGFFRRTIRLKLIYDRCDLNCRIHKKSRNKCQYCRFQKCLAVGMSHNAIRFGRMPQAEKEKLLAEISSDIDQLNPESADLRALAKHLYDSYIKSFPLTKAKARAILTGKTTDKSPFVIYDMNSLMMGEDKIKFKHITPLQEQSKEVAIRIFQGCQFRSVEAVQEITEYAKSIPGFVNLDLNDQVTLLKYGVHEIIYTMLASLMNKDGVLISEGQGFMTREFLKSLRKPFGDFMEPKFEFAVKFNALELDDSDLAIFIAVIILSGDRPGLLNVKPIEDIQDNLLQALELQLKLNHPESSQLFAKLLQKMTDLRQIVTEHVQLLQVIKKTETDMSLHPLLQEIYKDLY
Peroxisome proliferator-activated receptor delta (Homo sapiens), sequence (Q03181 whole entry, looked up): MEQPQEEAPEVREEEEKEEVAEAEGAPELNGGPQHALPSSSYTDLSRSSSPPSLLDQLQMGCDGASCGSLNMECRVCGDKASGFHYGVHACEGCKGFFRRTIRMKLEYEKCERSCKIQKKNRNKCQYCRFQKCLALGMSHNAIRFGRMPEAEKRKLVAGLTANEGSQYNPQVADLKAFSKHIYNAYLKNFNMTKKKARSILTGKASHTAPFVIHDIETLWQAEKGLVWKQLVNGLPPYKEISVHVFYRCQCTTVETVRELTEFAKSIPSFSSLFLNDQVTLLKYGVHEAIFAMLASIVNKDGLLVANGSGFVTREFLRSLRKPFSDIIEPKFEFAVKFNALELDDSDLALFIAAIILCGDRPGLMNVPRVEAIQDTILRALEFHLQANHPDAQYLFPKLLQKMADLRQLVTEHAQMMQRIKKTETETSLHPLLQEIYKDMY
Aryl hydrocarbon receptor (Homo sapiens), sequence (P35869 whole entry, looked up): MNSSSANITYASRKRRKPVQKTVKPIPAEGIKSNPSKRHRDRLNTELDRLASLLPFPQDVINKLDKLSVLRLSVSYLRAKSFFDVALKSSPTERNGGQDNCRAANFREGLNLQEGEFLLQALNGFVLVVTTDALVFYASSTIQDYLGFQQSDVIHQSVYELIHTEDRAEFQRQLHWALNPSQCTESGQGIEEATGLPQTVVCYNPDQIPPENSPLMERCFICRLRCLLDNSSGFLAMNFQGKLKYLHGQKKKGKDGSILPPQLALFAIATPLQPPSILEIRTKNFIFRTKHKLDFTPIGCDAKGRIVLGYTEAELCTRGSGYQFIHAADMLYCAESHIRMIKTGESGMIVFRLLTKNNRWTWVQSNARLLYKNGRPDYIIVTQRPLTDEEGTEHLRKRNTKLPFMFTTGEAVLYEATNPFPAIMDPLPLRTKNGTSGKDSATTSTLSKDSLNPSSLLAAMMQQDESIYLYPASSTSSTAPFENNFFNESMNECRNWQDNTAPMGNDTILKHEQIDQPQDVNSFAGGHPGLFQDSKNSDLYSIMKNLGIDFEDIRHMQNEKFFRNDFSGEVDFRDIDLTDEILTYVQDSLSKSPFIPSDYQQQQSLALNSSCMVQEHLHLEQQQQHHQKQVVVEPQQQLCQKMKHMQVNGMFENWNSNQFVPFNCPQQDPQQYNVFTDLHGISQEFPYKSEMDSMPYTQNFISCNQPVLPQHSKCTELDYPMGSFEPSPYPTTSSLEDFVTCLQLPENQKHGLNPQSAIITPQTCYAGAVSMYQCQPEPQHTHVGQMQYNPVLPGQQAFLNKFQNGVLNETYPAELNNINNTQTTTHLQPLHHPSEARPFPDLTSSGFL
Vitamin D3 receptor (Homo sapiens), sequence (P11473 whole entry, looked up): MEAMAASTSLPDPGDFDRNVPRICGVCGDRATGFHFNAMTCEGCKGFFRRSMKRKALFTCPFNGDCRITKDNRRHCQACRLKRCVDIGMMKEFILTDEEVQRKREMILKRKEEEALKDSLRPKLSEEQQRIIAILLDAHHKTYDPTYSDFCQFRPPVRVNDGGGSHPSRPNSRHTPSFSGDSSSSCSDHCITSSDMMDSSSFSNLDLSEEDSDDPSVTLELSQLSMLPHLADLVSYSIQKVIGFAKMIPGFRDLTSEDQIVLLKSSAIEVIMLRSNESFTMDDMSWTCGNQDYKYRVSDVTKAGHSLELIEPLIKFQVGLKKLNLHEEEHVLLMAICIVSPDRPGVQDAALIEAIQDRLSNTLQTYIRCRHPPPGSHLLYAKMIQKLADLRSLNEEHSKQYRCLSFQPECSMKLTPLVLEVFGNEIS

| Structure (SMILES) | Potency [1] | Potency [2] | outcome [3] | outcome [4] | Potency [5] | Potency [6] | outcome [7] | outcome [8] | Potency [9] | outcome [10] | Potency [11] | outcome [12] | outcome [13] | outcome [14] | outcome [15] | Potency [16] | outcome [17] | outcome [18] | outcome [19] | outcome [20] |
| --- | --- | --- | --- | --- | --- | --- | --- | --- | --- | --- | --- | --- | --- | --- | --- | --- | --- | --- | --- | --- |
| CCN1CCCC(OC(=O)C(c2ccccc2)c2ccccc2)C1 (stereo not given) | inactive | inactive | inactive | inactive | inactive | inactive | inactive | inactive | inactive | inactive | inactive | inactive | inactive | inactive |  |  |  |  |  |  |
| OCc1ccccn1 | inactive | inactive | inactive | inactive | inactive | 11.9 µM (active) | inactive | inactive | inactive | inactive | inactive | inactive |  |  | inactive | inactive |  |  |  |  |
| CCn1cc(C(=O)O)c(=O)c2cc(F)c(N3CCN(C)CC3)cc21 | inactive | inactive | inactive | inactive | inactive | inactive | inactive | inactive | inactive | inactive | inactive | inactive |  |  | inactive | inactive | inactive |  |  |  |
| C=C[Si](OC)(OC)OC | inactive | inactive | inactive | inactive | inactive | inactive | inactive | inactive | inactive | inactive | inactive | inactive |  | inactive |  | inactive | inactive | inactive | inactive |  |
| C=C(C)C(=O)NCCC[N+](C)(C)C | inactive | inactive | inactive | inactive | inactive | inactive | inactive | inactive | inactive | inactive | inactive | inactive | inactive |  | inactive |  | inactive | inactive | inactive | inactive |
| Nc1nc2c(ncn2CCC(CO)CO)c(=O)[nH]1 | inactive | inactive | inactive | inactive | inactive | inactive | inactive | inactive | inactive | inactive | inactive | inactive | inactive |  | inactive |  |  | inactive |  | inactive |
| OCC(CO)(CO)COCC(CO)(CO)CO | inactive | inactive | inactive | inactive | inactive | inactive | inactive | inactive | inactive |  | inactive | inactive | inactive | inactive | inactive |  |  | inactive | inactive | inactive |
| COC(=O)CCCCCCCCC(=O)OC | inactive | inactive | inactive | inactive | inactive | inactive | inactive | inactive | inactive | inactive | inactive | inactive | inactive | inactive | inactive | inactive | inactive | inactive | inactive |  |
| CCC(=O)/C=C/c1ccc(OC)cc1 | inactive | inactive | inactive | inactive | inactive | inactive | inactive | inactive |  | inactive | inactive | inactive | inactive | inactive | inactive |  |  | inactive | inactive | inactive |
| Cc1onc(-c2ccccc2)c1-c1ccc(S(N)(=O)=O)cc1 | inactive | inactive | inactive | inactive | inactive | inactive | inactive | inactive | inactive | inactive | inactive | inactive |  |  |  | inactive |  | inactive | inactive |  |
| CCO[Si](CCCN=C=O)(OCC)OCC | inactive | inactive | inactive | inactive | inactive |  | inactive | inactive |  | inactive | inactive | inactive |  |  | inactive |  | inactive | inactive | inactive |  |
| NC(=O)c1ncn([C@@H]2O[C@H](CO)[C@@H](O)[C@H]2O)c1N | inactive | inactive | inactive | inactive | inactive | inactive | inactive | inactive |  |  | inactive | inactive |  | inactive | inactive | inactive |  | inactive | inactive |  |
| CCCCCCCCCCCCCCCCCC(=O)OCCCCCCCCCCCCCC(C)C | inactive | inactive | inactive | inactive | inactive | inactive | inactive | inactive | inactive | inactive | inactive | inactive |  | inactive | inactive | inactive |  | inactive | inactive |  |
| CC(C)N1C(=O)c2ccccc2C1=O | inactive | inactive | inactive | inactive | inactive |  | inactive | inactive | inactive | inactive | inactive |  |  | inactive | inactive | inactive | inactive | inactive | inactive |  |
| COC(=O)c1ccc(C(=O)OC)c(C(=O)OC)c1 | inactive | inactive | inactive | inactive | inactive |  | inactive | inactive |  | inactive | inactive |  |  |  | inactive | inactive | inactive |  |  |  |
| COc1nc(C)nc(N)n1 | inactive | inactive | inactive | inactive | inactive | inactive | inactive | inactive | inactive | inactive | inactive | inactive |  | inactive | inactive | inactive | inactive | inactive | inactive |  |
| O=C1OC(=O)c2cc([N+](=O)[O-])ccc21 | inactive | inactive | inactive | inactive | inactive |  | inactive | inactive | inactive | inactive | inactive | inactive |  | inactive | inactive |  | inactive | inactive | inactive |  |
